MARV entry inh = qHTS for Inhibitors of binding or entry into cells for Marburg Virus; Potency, µM (doses to about 49.2 µM), for inactives: at the top dose activity change, negative = inhibition, actives largely listed as inhibitors; actives 6.5% (n = 18,000); Marburg virus pseudotype entry/binding inhibition, cell-based; AID 720532, 2013
Lassa entry = qHTS for Inhibitors of binding or entry into cells for Lassa Virus. Lassa virus pseudotyped entry inhibition, cell-based qHTS. Potency, µM (top dose mostly 49.2 µM), for inactives: top-dose activity change, negative = inhibition, hits mostly inhibitors. actives 4.1% (n = 18,000). AID 720533, 2013
Numbers without * were called inactive; ? = inconclusive; nt = not tested or not shown; ! = repeats disagree; [ ] = dose if it differs, or a comment. An excerpt weighted towards active compounds, which were near 7.1% of everything screened. The call rests on the fitted dose curve; tested in HEK293 cells. On the % scale 0 is the no-effect control and ±100 the full control effect; potency means the concentration at half of the fitted maximal effect.

SMILES	MARV entry inh	Lassa entry
Cc1c(C(=O)NCc2nccs2)cnn1-c1ncc2c(n1)-c1ccccc1CC2	3.0%	-7.6%
C[N+](C)(C)CCCCCC[N+](C)(C)C	10.3%	9.9%
COc1cccc(CO[C@H]2C=C[C@@H](c3ccccc3)O[C@H]2CO)c1	-7.5%[8.59 µM]	-25.8%[8.59 µM]
CN(C)Cc1ccccc1-c1ccc2ncnc(NC3CCNCC3)c2c1	7.08µM*	6.9%
c1ccc2sc(C3(N4CCCCC4)CCCCC3)cc2c1	11.2µM*	?
CSc1ccc(CN2CCOc3ccc(CN4CCCCC4CO)cc3C2)cc1 (stereo unspecified)	?	-5.7%
CCCCC/C=C\C/C=C\C/C=C\C/C=C\CCCC(=O)NCC(=O)O	-56.2%	?
C#Cc1cccc(Nc2ncnc3cc(OCCOC)c(OCCOC)cc23)c1	-4.3%	?
CN(C)Cc1ccccc1-c1ccc2ncnc(NCc3ccccc3)c2c1	?	0.3%
CC(=Nc1ccc(S(N)(=O)=O)cc1)c1c(O)[nH]c2ccccc12	91.0%	94.6%
O=S1(=O)c2cc(Cl)ccc2Oc2ccccc2CN1Cc1cccc(F)c1	?	-13.1%
OC[C@@H](O)COc1cccc2ccccc12	-8.5%	-4.2%
CC[C@@H]1OC(=O)[C@@H](C)[C@H](O[C@H]2C[C@@](C)(OC)[C@@H](O)[C@H](C)O2)C(C)[C@H](O[C@H]2O[C@@H](C)C[C@@H](N(C)C)[C@@H]2O)[C@@](C)(O)C[C@H](C)C(=O)[C@@H](C)[C@H](O)[C@@]1(C)O (stereo partly specified)	?	0.3%
O=C(c1ccc(N2CCC(NCCCn3ncc4ccccc43)CC2)cc1)N1CCOCC1	?	0.5%
Oc1cccc(O)c1O	?	-7.9%
CC(=O)OC1CC(OC(C)=O)[C@]2(C)C(CC(OC(C)=O)[C@]3(C)C2CC[C@@]2(C)C(c4ccoc4)C(=O)C4O[C@]432)C1(C)C (stereo partly specified)	15.8µM*	-16.4%
CC1(C)CN(C2CCCCC2)C(=O)[C@@H]1CC(=O)Nc1ccccc1	-14.4%	-26.8%
CC(C)=CCCC1(C)C=Cc2c(O)c3c(c(CC=C(C)C)c2O1)OC12C(CC4CC1C(C)(C)OC2(C/C=C(/C)C(=O)O)C4O)C3=O (stereo unspecified)	2.6%	10µM*
OC[C@H]1O[C@H](c2ccccc2)C=C[C@H]1OCc1cccc(Br)c1	-11.4%[8.59 µM]	-18.8%[8.59 µM]
Nc1nc(-c2cccc(Cl)c2)c(-c2ccc3ncccc3n2)s1	5.3%	18.2%
C/C1=C2N=C(/C=C3N=C(/C(C)=C4\[N-]C(C(CC(N)=O)C4(C)CCC(=O)NCC(C)OP(=O)([O-])OC4C(CO)OC(n5cnc6cc(C)c(C)cc65)C4O)C4(C)N=C1C(CCC(N)=O)C4(C)CC(N)=O)C(CCC(N)=O)C\3(C)C)C(CCC(N)=O)C/2(C)CC(N)=O.[CH3-].[Co+3] (stereo unspecified)	3.16µM*	2.51µM*
O=C(NCC1CCC2(CCN(Cc3cccn3-c3ccc(Cl)cn3)CC2)O1)c1ccccc1 (stereo unspecified)	-28.9%	10.4%
CCCOC(=O)c1ccc(O)cc1	14.9%[107 µM]	-16.2%[107 µM]
CCC(=O)N[C@@H]1c2ccccc2C2(CCN(Cc3[nH]c4c(Cl)cccc4c3C)CC2)[C@H]1OC	11.2µM*	25.1µM*
CCCOC(=O)c1cc(O)c(O)c(O)c1	25.1µM*	-22.0%
SMILES	MARV entry inh	Lassa entry
CC(CCN1CCCc2nc(C)c(C)cc21)=NOC[C@@H](O)COCc1ccco1	?	-16.9%[8.59 µM]
CN(C)Cc1ccccc1-c1ccc2ncnc(NCc3cccs3)c2c1	8.91µM*	-5.0%
CC(C)c1nc(CN(C)C(=O)N[C@H](C(=O)N[C@@H](Cc2ccccc2)C[C@H](O)[C@H](Cc2ccccc2)NC(=O)OCc2cncs2)C(C)C)cs1	?	7.08µM*!
COc1cc2ncnc(Nc3cccc(Br)c3)c2cc1OC	3.0%	-19.6%
OCc1ccc(Cl)cc1Cl	18.0%	-19.2%
CCCCC(=O)O[C@@]1(C(=O)CO)C(C)CC2C3CCC4=CC(=O)C=C[C@@]4(C)[C@]3(F)C(O)C[C@]21C (stereo partly specified)	-12.5%	-2.0%
COC(=O)CC=C[C@@H](C)[C@H](OC)c1ccccc1Br	0.596µM*!	?
O=C1[C@@H]2[C@H]3[C@H](O)[C@H](O)CC(=NOC[C@@H](O)COCc4ccco4)[C@@H]3CC[C@H]2C(=O)N1C1CCCCC1	-22.0%[8.59 µM]	0.6%[8.59 µM]
CN1CCCCC1CCN1c2ccccc2Sc2ccc(S(C)=O)cc21 (stereo unspecified)	8.91µM*!	?
O=C1c2ccccc2C(=O)c2c(O)ccc(O)c21	-2.5%	1.8%
CC(=O)Oc1cc2c(c(C)c1OC(C)=O)CC=C1[C@]3(C)CC[C@]4(C)CC[C@@](C)(C(=O)O)CC4[C@]3(C)CC[C@]12C (stereo partly specified)	11.2µM*	20µM*
COc1ccc(C(CCN2CCOCC2)c2c(OC)cc(OC)c3c(-c4ccccc4)cc(=O)oc23)cc1 (stereo unspecified)	22.4µM*	?
CC1CC[C@@]2(OC1)O[C@@H]1[C@@H](O)[C@H]3C4CC[C@H]5C[C@@H](O[C@@H]6O[C@H](CO)[C@H](O[C@@H]7O[C@H](CO)[C@@H](O)[C@H](O[C@@H]8OC[C@@H](O)[C@H](O)[C@H]8O)[C@H]7O[C@@H]7O[C@H](CO)[C@@H](O)[C@H](O[C@@H]8O[C@H](CO)[C@@H](O)[C@H](O)[C@H]8O)[C@H]7O)[C@H](O)[C@H]6O)[C@H](O)C[C@]5(C)C4CC[C@]3(C)[C@H]1[C@@H]2C (stereo partly specified)	25.1µM*	14.1µM*
O=C(O)c1cc2ccccc2[nH]1	3.5%	-0.1%
Cc1ccccc1	-1.2%	-4.5%
CC(=O)NC1C(OC2OC(CC(O)C3OC([N+]4=CCC(=O)NC4=O)C(O)C3O)C(O)C(O)C2NC(=O)/C=C/CCCCCCCCC(C)C)OC(CO)C(O)C1O (stereo unspecified)	?	-27.8%
CC(C)=CCCC(C)=CCN1C(=O)[C@@]2(CC(C)=C[C@@H](COCc3ccccc3)O2)c2ccccc21	6.4%[8.59 µM]	-22.3%[8.59 µM]
O=C1C=CC2=C3c4cc(O)c(O)cc4CC3(O)COC2=C1O (stereo unspecified)	3.16µM*	-15.7%
C[N+](C)(CCCCCC[N+](C)(C)CCCN1C(=O)c2ccccc2C1=O)CCCN1C(=O)c2ccccc2C1=O	5.3%	-6.1%
COc1ccc([C@]23Cc4ccccc4[C@H](O2)C2=C(CC(C)(C)CC2=O)O3)cc1	6.3%[8.59 µM]	-2.8%[8.59 µM]
COc1cccc(-n2ncc3c(NN=Cc4cccc(F)c4)ncnc32)c1	-10.8%	nt
COc1c(O)cc2c(=O)oc3c(OC)c(O)cc4c(=O)oc1c2c34	-11.7%	-1.5%
COC1=C(C(=O)c2ccccc2)C(=O)[C@@]2(CC=C(C)C)C[C@@H]([S+](=O)([O-])c3ccccc3)C(C)(C)[C@@]1(CC=C(C)C)C2=O	-16.6%[8.59 µM]	nt
CC/C=C\C/C=C\C/C=C\C/C=C\C/C=C\C/C=C\CCC(=O)O	16.2%	3.6%
CNCC[C@H](Oc1cccc2ccccc12)c1cccs1	7.94µM*	22.4µM*
COC(=O)C1(O)CC2OC1(C)n1c3ccccc3c3c4c(c5c6ccccc6n2c5c31)C(=O)NC4 (stereo unspecified)	3.98µM*	?
C#CCN1C(=O)[C@]2(O[C@H](C)CC3=CCCC32)c2c(Br)cccc21 (stereo partly specified)	-15.3%[8.59 µM]	36.9%[8.59 µM]
CCN1C(=NCCc2ccccn2)NC(c2cccs2)C(C(=O)OC)=C1C (stereo unspecified)	?	0.2%[8.59 µM]
O=S(=O)(NCCc1ccc(F)cc1)c1ccccc1Br	17.0%	-11.5%
